# According to PubChem BioAssay (NCI):
# The panel holds about 83,000 compounds, 20% with a hit somewhere; the sample as a whole holds those more often.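 Interpretation: 100, growth as untreated; towards 0, rising growth inhibition; 0, no net growth; 0 to -100, cell death. Compounds scoring below 10 were considered active.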 Active and inactive are the calls of the source.
# System: MDA-MB-468 breast
# Assay: NCI-60 one-dose screen, 48 h (100 = growth as untreated, 0 = no growth, -100 = all killed)
# Conditions: 10 µM unless noted
row,Compound,growth
1,Clc1ccc(N/N=C(/c2ccccc2)c2ccccn2)nc1,4.13% (active)
2,COc1cc(N)c2ncccc2c1SC,107% (inactive)
3,Clc1ccc2c(c1)C[C@H]1C[C@@H](c3cccs3)N2O1,106% (inactive)
4,CN1CCN(Cc2ccc(NC(=O)c3cncc(C#Cc4cnc5ccc(OCC6COC6)nn45)c3)cc2C(F)(F)F)CC1,-60.7% (active)
5,CC(C)(C)c1ccc([I+]c2ccc(C(C)(C)C)cc2)cc1,-26% (active)
6,Cc1cccc(C)c1NCc1nc(-c2ccccc2)n[nH]1,122% (inactive)
7,C=C(C)C1CC(O)C2(C)CCCC3C2C1CC(C)C3(C)CC/C(C)=C/C(O)C1CCC(=O)c2c(OC)cc(OC)cc21 (centres undefined),0.0686% (active)
8,CCCCCNCCCCCNc1cc(OC)cc2cccnc12,45.3% (inactive)
9,O=C1NC(=O)C(c2cnc3ccccn23)=C1c1cn2c3c(cc(F)cc13)CN(C(=O)N1CCCCC1)CC2,47.6% (inactive)
10,C#CCOc1ccc2ncnc(Nc3cccc(NC(=O)C=C)c3)c2c1,41.6% (inactive)
11,C=C1C(=O)O[C@H]2[C@H]1CC/C(CNC(=O)/C1=C/CC[C@@]3(C)O[C@H]3[C@H]3OC(=O)C(=C)[C@@H]3CC1)=C\CC[C@@]1(C)O[C@@H]21,42.9% (inactive)
12,COc1cc2oc(-c3cccc(C(=O)Nc4ccc(Cl)cc4)c3)cc(=O)c2c(OC)c1OC,43.6% (inactive)
13,CCCCOP(=O)(OCCCC)C(C(=O)OCC)C(CC(=O)OCC)C(=O)OCC (centres undefined),124% (inactive)
14,CN(C)CC(C(=O)c1ccccc1)c1ccccc1 (centres undefined),-47.8% (active)
